Among the data in PubChem BioAssay AID1573 (National Center for Advancing Translational Sciences (NCATS), 2009) are Potency values, retold here.

Records with an inconclusive call do not appear. Calls of active or inactive are those of the source. Calls follow the shape of the dose curve; as a rule, active = well fitted inhibition curve with a large enough effect; inconclusive = small, poorly fitted or top-dose-only effect; inactive = no such curve, though single readings can be large or run the other way.

For the assay, the target named is Thyroid hormone receptor beta (Homo sapiens) (UniProt P10828). Nature of the assay: Concentration Response Confirmation Assay for Inhibitors of the Interaction of Thyroid Hormone Receptor and Steroid Receptor Coregulator 2. The settings on record: TRb LBD + Texas Red SRC2 peptide, fluorescence polarization, 5 h; series mostly up to 92.2 µM. From the text: NIH Molecular Libraries Probe Production Network [MLPCN] NIH Chemical Genomics Center [NCGC] MLPCN Grant: DK058080 Assay Provider: R. Kip Guy, St. Jude Children's Research Hospital NCGC Assay Overview: Thyroid receptor (TR) regulates many homeostatic processes including basal metabolism, cardiovascular function, body weight, and lipid trafficking. TR modulators are potential therapeutics for obesity and hyperlipidemias but current thyroid analogs have undesirable side effects, particularly cardiac stimulation. To identify inhibitors that specifically prevent the interaction of TR with the steroid receptor coregulator 2 (SRC2), a fluorescence polarization assay was screened. This assay detects interaction of the ligand-binding domain of human TRb with a Texas Red labeled SRC2 peptide, corresponding to a 20 amino acid region of the nuclear receptor interaction domain (Arnold et al., 2006). Small molecule inhibitors that block the interaction of TR and SRC2 are detected by a decrease in fluorescence polarization. This assay is a confirmation assay for AID 1469. Arnold, L. A.; Estebanez-Perpina, E.; Togashi, M.; Shelat, A.; Ocasio, C. A.; McReynolds, A. C.; Nguyen, P.; Baxter, J. D.; Fletterick, R. J.; Webb, P.; Guy, R. K. A high-throughput screening method to identify small molecule inhibitors of thyroid hormone receptor coactivator binding. Sci STKE 2006, p 13.
Thyroid hormone receptor beta (Homo sapiens), sequence (P10828 whole entry, looked up, the tested form may be a part): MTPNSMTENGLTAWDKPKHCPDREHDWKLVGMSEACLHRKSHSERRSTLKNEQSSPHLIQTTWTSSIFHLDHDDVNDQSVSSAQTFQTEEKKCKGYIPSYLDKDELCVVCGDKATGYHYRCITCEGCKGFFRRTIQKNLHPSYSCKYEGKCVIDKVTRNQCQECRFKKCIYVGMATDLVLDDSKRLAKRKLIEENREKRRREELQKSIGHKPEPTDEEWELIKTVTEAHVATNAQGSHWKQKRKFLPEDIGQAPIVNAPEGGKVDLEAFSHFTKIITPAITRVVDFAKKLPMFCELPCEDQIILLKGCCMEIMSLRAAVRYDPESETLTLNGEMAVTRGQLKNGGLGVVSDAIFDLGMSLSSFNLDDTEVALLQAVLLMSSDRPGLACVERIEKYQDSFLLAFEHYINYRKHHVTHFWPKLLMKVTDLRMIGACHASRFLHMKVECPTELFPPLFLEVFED
NCGC Assay Protocol Summary: For screening, 5 uL/well 0.6 uM TRb and 20 nM SRC2 Texas Red in protein buffer (20mM Tris hydrochloride, 100mM NaCl, 10% glycerol, 1mM EDTA, 0.01% NP-40, 1mM DTT, 1uM T3 and 5% DMSO) was dispensed into black solid 1536-well plates (Grenier) using a solenoid-based dispenser. Following transfer of 23 nL compound or DMSO vehicle by a pin tool, the plates were centrifuged 15 s at 1000 RPM and incubated 5 hr at ambient temperature. The plates were read by an Envision (Perkin Elmer) to detect fluorescence polarization of SRC2 Texas Red (555 nm excitation and 632 nm emission). Data were normalized to unbound (all components except TRb) and bound SRC2 Texas Red controls. In this assay, we provide % activity data for each concentration as well as potencies for the active compounds. Keywords: NIH Roadmap, MLPCN, MLI, MLSMR, qHTS, NCGC, qHTS, thyroid hormone receptor, steroid receptor coactivator, fluorescence polarization
As to `C=CCNC(=O)/C(C#N)=C\c1cc(Cl)c(OCC)c(OC)c1`, the Potency is 35.5 µM (active). To `CN(CCO)c1nc(N)c2c(N)nc3c(c2c1C#N)CC(=O)N3C1CCCC1` belongs “inactive”; to `COc1ccc(-c2nc(CS(=O)CC(=O)NCc3ccccn3)c(C)o2)cc1` (stereo not given), 35.5 µM (active); to `Cc1nnc(SCC(=O)Nc2ccc(N(C)C)cc2)[nH]c1=O`, “inactive”. For the molecule `Cc1cc(N=Cc2c(O)ccc3ccccc23)no1`, the Potency is 28.2 µM (active). To `Cc1ccc(OC(=S)Nc2ccc(O)cc2)cc1` belongs “inactive”; to `CCCCCCN=CC1=C(O)CC(C)(C)CC1=O`, “inactive”. The figure for `Cc1ccccc1Nc1cc2ccccc2c(=O)[nH]1` is 15.8 µM (active); for `COc1cc(C(c2c(C)[nH][nH]c2=O)c2c(C)[nH][nH]c2=O)ccc1OC(=O)c1cccc(C)c1` it is 31.6 µM (active). Consider `C=CCNC(=O)/C(C#N)=C/c1c(C)nn(-c2ccc(Cl)cc2)c1Cl`, for which the Potency was 17.8 µM (active). `COn1c2c(c3c4nonc4ccc31)CCCC2`: the Potency was 35.5 µM (active).

Turning to `Nc1cc(-c2ccncc2)c[nH]c1=O`, the Potency entry was “inactive”.

With `Cn1c(=O)[nH]c2nnc(-c3ccc(Cl)c(Cl)c3)nc2c1=O`, the Potency result was “inactive”. The figure for `O=c1[nH]c(Nc2ccccc2)cc2ccccc12` is 35.5 µM (active); for `O=C(O)C1C2C=CC(O2)C1C(=O)Nc1ccc(S(=O)(=O)N2CCc3ccccc32)cc1` (stereo not given) it is 39.8 µM (active).

`O=C(O)/C=C/C(=O)Nc1ccc(SC(F)(F)C(F)(F)C(F)(F)F)cc1`: the Potency was 7.94 µM (active). Turning to `Cn1cc[nH]c1=S`, the Potency result is “inactive”. `O=C(NNc1cc(N2CCOCC2)nc(N2CCOCC2)n1)c1ccc(Cl)c(Cl)c1`: the Potency was 31.6 µM (active). Turning to `CN1CCc2ccc3c4c2[C@]1(C)Cc1cccc(c1-4)OCO3`, the Potency is 89.1 µM (active). `Nc1cc(-c2ccccc2)c[nH]c1=O`: the Potency result was “inactive”. As for `CCCc1cc(=O)[nH]c(=S)[nH]1`, the Potency result was “inactive”.

As to `Oc1ccc2ccccc2c1C=NC12CN3CCN(CN(C3)C1)C2`, the Potency is 28.2 µM (active). With `COc1cc(/C=C(\C#N)C(=O)NCC2CCCO2)ccc1OCCC(C)C` (stereo not given), the Potency is 35.5 µM (active).

`CCCCOc1ccc(C(=O)CCN2CCCCC2)cc1`: the Potency is 5.01 µM (active).

With `Cc1cccc(Cn2c(C(=O)OC(C)C)cc3c2ccn3C)c1`, the Potency entry was “inactive”. Consider `C=CC(=O)OCCOc1ccccc1`, for which the Potency is 112 µM (active). Take `Cc1nc2ccccc2n2c(O)c(CC(=O)O)cc12`: the Potency was 35.5 µM (active).

On to `O=C1CCCC(O)=C1N=Nc1cccc(S(=O)(=O)N2CCOCC2)c1`, for which the Potency entry was “inactive”. To `Oc1ccc2ccccc2c1/C=N/c1nccs1` belongs 31.6 µM (active); to `CC(NC(=O)Nc1ccc(O)cc1)(C(F)(F)F)C(F)(F)F`, “inactive”. Take `Cc1cc2ccccc2n1CCNC(=O)C(C)Oc1ccccc1` (stereo not given): the Potency entry is “inactive”. On to `O=C(O)/C=C/C(=O)Nc1ccc(OC(F)(F)F)cc1Br`, for which the Potency is 50.1 µM (active). Take `O=C(Nc1nc2ccc(Cl)cc2s1)c1ccc(N2CCCCC2)c([N+](=O)[O-])c1`: the Potency result was “inactive”. To `Cn1c(NNC(=O)c2c(F)cccc2F)cc(=O)n(C)c1=O` belongs “inactive”; to `CS(=O)(=O)c1ccc(C(=O)OCC(=O)NC(=O)C2CCCCC2)cc1[N+](=O)[O-]`, 10 µM (active).

For the molecule `Oc1ccc2ccccc2c1/C=N/c1nc2c(s1)CCCC2`, the Potency was 28.2 µM (active). For the molecule `O=c1cc(C23CC4CC(CC(C4)C2)C3)[nH][nH]1`, the Potency result is “inactive”.

`Cc1cccc(S(=O)(=O)c2cn(Cc3ccccc3)c3cc(N4CCC(C)CC4)c(F)cc3c2=O)c1`: the Potency result is “inactive”. As to `CC1=NN(Cc2ccccc2)C(=O)C1`, the Potency entry is “inactive”. With `CCCCOc1ccc(C(=O)CCN2CCOCC2)cc1`, the Potency was 5.01 µM (active).
